Experimental findings from PubChem BioAssay (Tox21) are described below.

“And” between values parts separate entries of the source, which are not always exact repeats. Equal values may be shown once. Inconclusive results are not listed. Entries that show only a call come without a potency. The source made the active and inactive calls. Calls follow the shape of the dose curve; as a rule, active = well fitted activation curve with a large enough effect in the repeat runs; inconclusive = weak or mixed curves; inactive = flat fitted curve, though single readings scatter.
Potency is read from the fitted curve at half-maximal effect.

The test in a line: A CellTox Green Cytotoxicity Assay to monitor cytotoxicity in HEK293 cells - 24 hour (AID 1224875). Also: nearly all actives have a fitted effect of over 45% in size. The conditions noted are these: CellTox Green fluorescence; series mostly up to 76.8 µM. The source says:
National Center for Advancing Translational Sciences [NCATS]
NIH Chemical Genomics Center [NCGC]
U.S. Environmental Protection Agency [EPA]
National Institutes of Environmental Health Sciences [NIEHS]
National Toxicology Program [NTP]
Cell-based models are critical for drug discovery. Determining the natural cytotoxic effects resulting from test compounds is an essential research activity. A CellTox Green Cytotoxicity Assay to monitor cytotoxicity in real time of continues cell culture during 40 hours of the compound treatment was used to screen Tox21 10K library compounds in Hek293 cells. CellTox Green Cytotoxicity Assay is a nonlytic, homogeneous, biofluorescent method to measure cytotoxicity in cell culture after experimental manipulation. The assay system uses a proprietary asymmetric cyanine dye that is excluded from viable cells but preferentially stains the dead cell's DNA. […] Viable cells produce no appreciable increases in fluorescence. Therefore, the fluorescence signal produced by the binding interaction with dead cell DNA is proportional to cytotoxicity.
The mixture of Hek293 cell suspension and reagents were dispensed at 600cells/6 ul/well in 1536-well tissue culture treated black solid bottom plates using a Multidrop dispenser. After the assay plates were incubated at a 37 C/5% CO2 incubator for 5 hours, 23 nL of compounds dissolved in DMSO, positive and negative controls was transferred to the assay plate by a pintool work station. The plates were incubated at 37 C for 40 hours. The fluorescence intensity were measured at 0h, 8h, 16h, 24h, 32h and 40h time points using ViewLux plate reader during compound treatment.
As for `C=CC(=O)NC(C)(C)CC(C)=O`, the Potency entry is “inactive”.
Consider `CN1CC[C@]23c4c5ccc(O)c4O[C@H]2[C@@H](O)C=C[C@H]3[C@H]1C5`, for which the Potency entry is “inactive”.
Take `CCOP(=O)(SC(C)CC)N1CCSC1=O` (stereo not given): the Potency result is “inactive”.
In the case of `C[N+](C)(C)CC1CO1` (stereo not given), the Potency entry is “inactive”.
As for `COc1ccc(C(=O)c2c(C)n(CCN3CCOCC3)c3ccccc23)cc1`, the Potency result is “inactive”.
As to `C=CCSSCC=C`, the Potency entry was “inactive”.
As for `CCCCCCCCCCCCN=C(N)N`, the activity change is 11.7% [at 2.72 µM, stronger effect = higher value] (inactive).
For `CCCC[N+]1(C)[C@@H]2CC(OC(=O)[C@H](CO)c3ccccc3)C[C@H]1[C@@H]1O[C@@H]12` (stereo not given in full), the Potency entry is “inactive”.
As to `CCCN(CCC)c1c([N+](=O)[O-])cc(C(C)C)cc1[N+](=O)[O-]`, the Potency result is “inactive”.
On the same count and under the same terms, under `COCc1cnc(C2=NC(C)(C(C)C)C(=O)N2)c(C(=O)O)c1` (stereo not given) stands “inactive”; under `OCCSSCCO`, “inactive”.
With `CCCC1CCCCN1` (stereo not given), the Potency result was “inactive”.
The same measure, in the same setting: the figure for `CCCCCCCCn1sccc1=O` is 55.1 µM (active) and 40.8 µM (active); for `CCOC(=O)NC(O)C(Cl)(Cl)Cl` (stereo not given) it is “inactive”; for `C1CS1` it is “inactive”.
As for `O=C=NC1CCCCC1`, the Potency entry was “inactive”.
For `CC(O)CN1CCN(CC(=O)[O-])CCN(CC(=O)[O-])CCN(CC(=O)[O-])CC1.[Gd+3]` (stereo not given), the Potency entry is “inactive”.
For `Clc1ccccc1`, the Potency result is “inactive”.
Turning to `CC(Cl)C(=O)O` (stereo not given), the Potency result is “inactive”.
For `Cc1nnc(-c2ccccc2)c(=O)n1N`, the Potency entry is “inactive”.
`C[CH2][Hg][S]c1ccccc1C(=O)O`: the Potency is 7.76 µM (active) and 5.35 µM (active).
For `O=CC=O`, the Potency result was “inactive”.
On the same count and under the same terms, under `CCCCCCCCCCCCCCCl` stands “inactive”; under `CC(C)(C)N(NC(=O)c1ccc(Cl)cc1)C(=O)c1ccccc1`, “inactive”.
Take `C#CC(O)(C=CCl)CC` (stereo not given): the Potency result was “inactive”.
On to `CC[N+]1(CCOC(=O)C(O)(c2ccccc2)c2ccccc2)CCCCC1`, for which the Potency entry is “inactive”.
For `O=[N+]([O-])O[C@H]1CO[C@H]2[C@@H]1OC[C@H]2O[N+](=O)[O-]`, the Potency entry was “inactive”.
With `CCC(C)(C)O`, the Potency result is “inactive”.
Take `CN1C(=O)CN=C(c2ccccc2)c2cc([N+](=O)[O-])ccc21`: the Potency result was “inactive”.
With `CN1CC[C@]23c4c5ccc(O)c4O[C@H]2[C@@H](O)CC[C@H]3[C@H]1C5`, the Potency result was “inactive”.
`CCSCc1ccccc1OC(=O)NC`: the Potency entry is “inactive”.
As for `CC(CC(C(N)=O)(c1ccccc1)c1ccccc1)N(C)C` (stereo not given), the Potency result is “inactive”.
Same read-out and setting: the entry for `CC(C)c1ccc(OP(=O)(Oc2ccc(C(C)C)cc2)Oc2ccc(C(C)C)cc2)cc1` is “inactive”; for `NC(=O)CF` it is “inactive”; for `OCC1CO1` (stereo not given) it is “inactive”.
Take `O=C(N[C@H]1CN2CCC1CC2)c1ccc2c(c1)OCCO2`: the Potency result is “inactive”.
As for `CC(C)(C)NCC(O)c1cc(Cl)c(N)c(C(F)(F)F)c1` (stereo not given), the Potency result was “inactive”.
In the case of `CCOC(=O)c1cn2nc(OP(=S)(OCC)OCC)cc2nc1C`, the Potency result was “inactive”.
Regarding `C[C@H](N)[C@H](O)c1ccc(O)c(O)c1`, the Potency is 19 µM (active).
As to `CCCCCCCCCCCCN(C)C`, the Potency result is “inactive”.
